Test results from paper PMC7819943, “Rice protein-binding microarrays: a tool to detect cis-acting elements near promoter regions in rice”.
The full ranking holds about 68,000 sequences; the median of “fluorescence intensity (a.u.)” is about 9,100, and the highest 2% start at about 16,000. This excerpt belongs to a sample that is enriched for the highest values.

target: OsWRKY34 (Oryza sativa, UniProt Q0JBA9 1-250); assay: protein-binding microarray (RPBM); PBS, 2% BSA, 51.3 ng/ul salmon testes DNA, 50 uM zinc acetate, 200 nM TF, 25 C, 1 h; high values mean tight binding; settings: protein: recombinant; tags: N-terminal polyhistidine and DsRed monomer fusion (pET32a); label: CyDye5-dUTP incorporated in the synthesized complementary strand; 3' TTTTT single-stranded linker to array surface; dsDNA, one strand shown
How it was run: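 A custom Agilent array was converted to double-stranded form by primer extension with Cy5-dUTP and blocked with 2% BSA. Protein at 200 nM in PBS with 2% BSA, salmon testes DNA and 50 µM zinc acetate was applied for 1 h at 25 °C, followed by washing. The proteins were polyhistidine–DsRed N-terminal fusions of transcription factors, expressed in E. coli BL21-CodonPlus and Ni–NTA-purified. The binding signal is per-feature fluorescence intensity (arbitrary units) from an Axon 4000B scanner.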

OsWRKY34, sequence (Q0JBA9 entry or part of it): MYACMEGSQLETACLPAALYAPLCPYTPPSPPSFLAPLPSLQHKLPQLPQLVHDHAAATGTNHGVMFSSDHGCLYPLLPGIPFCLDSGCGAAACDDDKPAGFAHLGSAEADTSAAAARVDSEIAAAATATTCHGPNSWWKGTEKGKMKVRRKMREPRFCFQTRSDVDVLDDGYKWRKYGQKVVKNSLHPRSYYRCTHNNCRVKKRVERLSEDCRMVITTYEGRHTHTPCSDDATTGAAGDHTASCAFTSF

Sequence	binding signal
GTCTCATTCTTCTTATTTCCATTTTTTTTTTCTCTCAAAACGGAGTCACCTAGTGCAG	11100 fluorescence intensity (a.u.)
TAGCGTCGTTGACTTTTGAACACATTTTTATCATTTAAATCGGAGTCACCTAGTGCAG	22400 fluorescence intensity (a.u.)
ACAGCTTGCCGCCACCACCACACCACGCCGCTCGCCGCCCCGGAGTCACCTAGTGCAG	8950 fluorescence intensity (a.u.)
TGCTCCGACCACTGCCCACCCCGCTCCACCGGCTAGAGAGCGGAGTCACCTAGTGCAG	9120 fluorescence intensity (a.u.)
ATTTCTAACTTTTTTTCCCATTGTTTTGTTTGTCTTATTTCGGAGTCACCTAGTGCAG	8920 fluorescence intensity (a.u.)
AAGGTGGGGTCATCATAAATATTTTTTAAGTGAAAATTTTCGGAGTCACCTAGTGCAG	9840 fluorescence intensity (a.u.)
TTCCTGTTCCTGCAAGAAAACGCTCATCCTCTTGCTTTTTCGGAGTCACCTAGTGCAG	9650 fluorescence intensity (a.u.)
CTTCCCACGCCAACGCCTCCGCTCCCGCTCGTACCACGCGCGGAGTCACCTAGTGCAG	8090 fluorescence intensity (a.u.)
GGCCATGCTTGAATCTCTCGCCTGACATTCAGACTTCAGACGGAGTCACCTAGTGCAG	8390 fluorescence intensity (a.u.)
CCCACTAACTTATGGCTTTTCCCATCCGTGCTATATCCCTCGGAGTCACCTAGTGCAG	9270 fluorescence intensity (a.u.)
CCGGGACGTGTGCCGCCGCTTAAGCCCGCTCTTTATACGTCGGAGTCACCTAGTGCAG	9690 fluorescence intensity (a.u.)
AGTTACCGTTCTAGTCAGGGGCGGATCCAGCGTGGGGCGGCGGAGTCACCTAGTGCAG	12600 fluorescence intensity (a.u.)
ATGCCCATTTTGTAGCGTCGATTCTTGTTTCTGCTTGATTCGGAGTCACCTAGTGCAG	10300 fluorescence intensity (a.u.)
TGGGTTGGGATTTGTGCTTGTTTTTTTTTTTTGTGCGTGTCGGAGTCACCTAGTGCAG	16600 fluorescence intensity (a.u.)
GATTTTTTTTTTCTCGTCTCCTCGTTTTTGCTTGCCTTTCCGGAGTCACCTAGTGCAG	19200 fluorescence intensity (a.u.)
GCTTTCTGTGGTGCATTCTATATTTTTTATATATTATTATCGGAGTCACCTAGTGCAG	16400 fluorescence intensity (a.u.)
GTCATCCTCTCCATCCCCTCGTCGTCGTCCGCTCGCCTCTCGGAGTCACCTAGTGCAG	8250 fluorescence intensity (a.u.)
ATACACACTTCAGTCACTCGGTAGGCCACTCCGTACGGCACGGAGTCACCTAGTGCAG	8510 fluorescence intensity (a.u.)
CCTCTTCTCCTTCGGTGTGTTCGTCGATGTGCTTTGCTGACGGAGTCACCTAGTGCAG	8580 fluorescence intensity (a.u.)
GGCATTTGGGTGTTATGCATGCCGGCCGGCCCGTACGTACCGGAGTCACCTAGTGCAG	11700 fluorescence intensity (a.u.)
ACATGTGGGGCCTATTTATTTCTTTTTTTTTAAAAAAAAACGGAGTCACCTAGTGCAG	8480 fluorescence intensity (a.u.)
TCTTTCATACGGAATTCCTTTTCATTATTGGATGCCAGCTCGGAGTCACCTAGTGCAG	9330 fluorescence intensity (a.u.)
ATGAGTATATATAAGCTTAGTCTCTTTTCTTTTCTTTCTTCGGAGTCACCTAGTGCAG	8940 fluorescence intensity (a.u.)

Sequence	binding signal
ACACCATTGACTTTTTAATATGTGTTTGACCATTCGTCTTCGGAGTCACCTAGTGCAG	19200 fluorescence intensity (a.u.)
TTTCACCTAGTCCTAGCCTAATTCGTCTATCTTTATCAATCGGAGTCACCTAGTGCAG	9710 fluorescence intensity (a.u.)
GACCCCTCCGACCGCTACGCCAACCACAACACCGTCTTCTCGGAGTCACCTAGTGCAG	9430 fluorescence intensity (a.u.)
CTTTGTTGTTTTCTTCTGTTAGTGTCTGTATTATTCATTACGGAGTCACCTAGTGCAG	9880 fluorescence intensity (a.u.)
GTCAACGATCCGGCGTCTGTTCCACTTCTACCCTCCCATCCGGAGTCACCTAGTGCAG	8250 fluorescence intensity (a.u.)
CATAGTCGTCTTCCTCGATCAATCCGCTCCGCTCCGTCTTCGGAGTCACCTAGTGCAG	8440 fluorescence intensity (a.u.)
CCCTAAATATTTGACACCGTTGACTTTTTTAAATATGTTTCGGAGTCACCTAGTGCAG	39600 fluorescence intensity (a.u.)
TATATCCTATCTCTCACTTCACTCATATAGTGGTTAACTCCGGAGTCACCTAGTGCAG	9570 fluorescence intensity (a.u.)
AACGGCAGCAGATCCACCAAACCCCACACCCTCTCCAAATCGGAGTCACCTAGTGCAG	8600 fluorescence intensity (a.u.)
AAAGATCGCTTTTTCCGTGGTAGGCTTCTCCATTTTATTTCGGAGTCACCTAGTGCAG	10700 fluorescence intensity (a.u.)
CGCTGTTGACTTTTTTAAAAATGTTTGACCGTTCATCTTACGGAGTCACCTAGTGCAG	33600 fluorescence intensity (a.u.)
CGCACTGGCGGGGCTTGGAGCTGGGGTTTCTAGGGTTTGGCGGAGTCACCTAGTGCAG	8980 fluorescence intensity (a.u.)
CCACCTGCTCGCCGTCGACGCCGCCCTCGCCATCTTCAATCGGAGTCACCTAGTGCAG	12800 fluorescence intensity (a.u.)
ATTGCCGTTTATATTTGGTCAAATTTAAACGTTTTCTTTTCGGAGTCACCTAGTGCAG	8020 fluorescence intensity (a.u.)
ACAGCGGTTTTGGTTGACGTAGTGCCTATGTGGCGTTGACCGGAGTCACCTAGTGCAG	11700 fluorescence intensity (a.u.)
CACACCTCGCCTCCTCCTCGGCTTGGATCTCGCCGCATCACGGAGTCACCTAGTGCAG	8210 fluorescence intensity (a.u.)
TTTTTCGCACGTTCTCTTTCGCCCTGTTTTTTTTGAAAGACGGAGTCACCTAGTGCAG	13300 fluorescence intensity (a.u.)
ACTTTTTAAAACATATTTGACCGTTCTTCTTATTAAAAAACGGAGTCACCTAGTGCAG	8850 fluorescence intensity (a.u.)
GCTCAGCTCTTCACTTCTGCTGCATTCACACCACCACACTCGGAGTCACCTAGTGCAG	9310 fluorescence intensity (a.u.)
CGGAGGGGTTGGGCTTGCGGGCGGCGTGTACCTTGTGCACCGGAGTCACCTAGTGCAG	9410 fluorescence intensity (a.u.)
TCTTTTGAGCACCCCACTGGCCATGGTCTTTTATCGTCCCCGGAGTCACCTAGTGCAG	8490 fluorescence intensity (a.u.)
GTGCGAGCTGCGCCCGTGTGATGTGGGCGGGTGGGTGTTCCGGAGTCACCTAGTGCAG	16900 fluorescence intensity (a.u.)
